# Experimental data published in paper PMC5540273 (PLoS ONE, 2017).
# Values joined by “and” are separate entries in the source; they are usually repeats but may differ in a detail not shown here. Equal entries are not always repeated. Where two headings read alike, the source gives them in different places.
# Key:
# BUB1 = settings: concentration: 1 μM, replicates: in singlicate, n = 1
# CAMK1B = settings: concentration: 1 μM, replicates: in singlicate, n = 1
# CAMK1D = settings: concentration: 1 μM, replicates: in singlicate, n = 1
# CAMK1G = settings: concentration: 1 μM, replicates: in singlicate, n = 1
# CAMK1 = settings: concentration: 1 μM, replicates: in singlicate, n = 1
# CAMK2A = settings: concentration: 1 μM, replicates: in singlicate; n = 1
# CAMK2B = settings: concentration: 1 μM, replicates: in singlicate; n = 1
# CAMK2D = settings: concentration: 1 μM, replicates: in singlicate; n = 1
# CAMK2G = settings: concentration: 1 μM, replicates: in singlicate; n = 1
# CAMK4 = settings: concentration: 1 μM, replicates: in singlicate, n = 1
# CAMKK1 = settings: concentration: 1 μM, replicates: in singlicate; n = 1
# CAMKK2 = settings: concentration: 1 μM, replicates: in singlicate; n = 1
# CASK = settings: concentration: 1 μM, replicates: in singlicate, n = 1
# CDC2L1 = system: T1, CDC2L1; settings: concentration: 1 μM, replicates: in singlicate, n = 1
# T1 construct: gene CDK11B
# CDC2L2 = settings: concentration: 1 μM, replicates: in singlicate, n = 1
# CDC2L5 = system: T2, CDC2L5; settings: concentration: 1 μM, replicates: in singlicate, n = 1
# T2 construct: gene CDK13
# CDK11 = system: T3, CDK11; settings: concentration: 1 μM, replicates: in singlicate, n = 1
# T3 construct: gene CDK19
# CDK2 = settings: concentration: 1 μM, replicates: in singlicate; n = 1
# CDK3 = settings: concentration: 1 μM, replicates: in singlicate; n = 1
# CDK4-cyclinD1 = settings: concentration: 1 μM, replicates: in singlicate, n = 1
# 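Note: KINOMEscan kinase panel screen.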
compound,measurement,setting,value
N#Cc1ccc(-c2cc(-c3c[nH]nc3-c3ccccn3)ccn2)cc1 [GW693028],%Inh,BUB1,34%
same,%Inh,CAMK1B,3%
same,%Inh,CAMK1D,1%
same,%Inh,CAMK1G,0%
same,%Inh,CAMK1,1%
same,%Inh,CAMK2A,0%
same,%Inh,CAMK2B,1%
same,%Inh,CAMK2D,0%
same,%Inh,CAMK2G,13%
same,%Inh,CAMK4,0%
same,%Inh,CAMKK1,0%
same,%Inh,CAMKK2,2%
same,%Inh,CASK,9%
same,%Inh,CDC2L1,0%
same,%Inh,CDC2L2,0%
same,%Inh,CDC2L5,0%
same,%Inh,CDK11,12%
same,%Inh,CDK2,0%
same,%Inh,CDK3,6%
same,%Inh,CDK4-cyclinD1,0%
O=c1cc(N2CCOCC2)nc2n(Cc3cccc(C(F)(F)F)c3)ccn12 [GSK2297543],%Inh,BUB1,13%
same,%Inh,CAMK1B,36%
same,%Inh,CAMK1D,6%
same,%Inh,CAMK1G,0%
same,%Inh,CAMK1,4%
same,%Inh,CAMK2A,0%
same,%Inh,CAMK2B,0%
same,%Inh,CAMK2D,0%
same,%Inh,CAMK2G,4%
same,%Inh,CAMK4,0%
same,%Inh,CAMKK1,3%
same,%Inh,CAMKK2,0%
same,%Inh,CASK,9%
same,%Inh,CDC2L1,0%
same,%Inh,CDC2L2,18%
same,%Inh,CDC2L5,0%
same,%Inh,CDK11,3%
same,%Inh,CDK2,0%
same,%Inh,CDK3,0%
same,%Inh,CDK4-cyclinD1,0%
CCc1nc(-c2cccc(C)c2)c(-c2ccnc(NCc3ccccc3)c2)s1,%Inh,BUB1,18%
same,%Inh,CAMK1B,0%
same,%Inh,CAMK1D,6%
same,%Inh,CAMK1G,9%
same,%Inh,CAMK1,40%
same,%Inh,CAMK2A,11%
same,%Inh,CAMK2B,0%
same,%Inh,CAMK2D,0%
same,%Inh,CAMK2G,10%
same,%Inh,CAMK4,0%
same,%Inh,CAMKK1,3%
same,%Inh,CAMKK2,12%
same,%Inh,CASK,16%
same,%Inh,CDC2L1,0%
same,%Inh,CDC2L2,5%
same,%Inh,CDC2L5,11%
same,%Inh,CDK11,0%
same,%Inh,CDK2,0%
same,%Inh,CDK3,9%
same,%Inh,CDK4-cyclinD1,0%
O=C(c1ccc(-c2cc(-c3c[nH]nc3-c3ccccn3)ccn2)cc1)N1CCOCC1 [GW812171],%Inh,BUB1,20%
same,%Inh,CAMK1B,0%
same,%Inh,CAMK1D,21%
same,%Inh,CAMK1G,0%
same,%Inh,CAMK1,14%
same,%Inh,CAMK2A,0%
same,%Inh,CAMK2B,0%
same,%Inh,CAMK2D,0%
same,%Inh,CAMK2G,0%
same,%Inh,CAMK4,0%
same,%Inh,CAMKK1,0%
same,%Inh,CAMKK2,0%
same,%Inh,CASK,4%
same,%Inh,CDC2L1,0%
same,%Inh,CDC2L2,2%
same,%Inh,CDC2L5,11%
same,%Inh,CDK11,0%
same,%Inh,CDK2,0%
same,%Inh,CDK3,0%
same,%Inh,CDK4-cyclinD1,0%
O=C1Cc2cc(Nc3nc(NCc4cccc(S(=O)(=O)C(F)(F)F)c4)ncc3C(F)(F)F)ccc2N1,%Inh,BUB1,34%
same,%Inh,CAMK1B,11%
same,%Inh,CAMK1D,0%
same,%Inh,CAMK1G,2%
same,%Inh,CAMK1,0%
same,%Inh,CAMK2A,0%
same,%Inh,CAMK2B,0%
same,%Inh,CAMK2D,5%
same,%Inh,CAMK2G,8%
same,%Inh,CAMK4,4%
same,%Inh,CAMKK1,9%
same,%Inh,CAMKK2,3%
same,%Inh,CASK,0%
same,%Inh,CDC2L1,9%
same,%Inh,CDC2L2,0%
same,%Inh,CDC2L5,12%
same,%Inh,CDK11,8%
same,%Inh,CDK2,0%
same,%Inh,CDK3,0%
same,%Inh,CDK4-cyclinD1,5%
C[C@@H](Oc1cc(-n2cnc3ccc(NC(=O)NC(C)(C)C)cc32)sc1C(N)=O)c1ccccc1Cl [GSK346294],%Inh,BUB1,35%
same,%Inh,CAMK1B,32%
same,%Inh,CAMK1D,19%
same,%Inh,CAMK1G,2%
same,%Inh,CAMK1,11%
same,%Inh,CAMK2A,9%
same,%Inh,CAMK2B,0%
same,%Inh,CAMK2D,18%
same,%Inh,CAMK2G,23%
same,%Inh,CAMK4,3%
same,%Inh,CAMKK1,3%
same,%Inh,CAMKK2,24%
same,%Inh,CASK,11%
same,%Inh,CDC2L1,0%
same,%Inh,CDC2L2,13%
same,%Inh,CDC2L5,0%
same,%Inh,CDK11,4%
same,%Inh,CDK2,0%
same,%Inh,CDK3,9%
same,%Inh,CDK4-cyclinD1,8%
Cl.Cl.Cl.Fc1ccc(-c2ncn(C3CCNCC3)c2-c2ccnc(Nc3ccccc3)n2)cc1 [SB-238039],%Inh,BUB1; 1 µM,88% and 65%
same,%Inh,CAMK1B; 1 µM,0% and 42%
same,%Inh,CAMK1D; 1 µM,0% and 9%
same,%Inh,CAMK1G; 1 µM,9% and 0%
same,%Inh,CAMK1; 1 µM,7% and 0%
same,%Inh,CAMK2A,0%
same,%Inh,CAMK2B,0%
same,%Inh,CAMK2D,0%
same,%Inh,CAMK2G,0%
same,%Inh,CAMK4; 1 µM,18% and 26%
same,%Inh,CAMKK1,0%
same,%Inh,CAMKK2,0%
same,%Inh,CASK; 1 µM,16% and 0%
same,%Inh,CDC2L1; 1 µM,99.4% and 98.5%
same,%Inh,CDC2L2; 1 µM,99.8% and 98.2%
same,%Inh,CDC2L5; 1 µM,32% and 16%
same,%Inh,CDK11; 1 µM,0% and 2%
same,%Inh,CDK2,0%
same,%Inh,CDK3,0%
same,%Inh,CDK4-cyclinD1; 1 µM,0% and 15%
CN1c2ccc(NCc3ccc(F)cc3)cc2-c2c(cnn2C)S1(=O)=O,%Inh,BUB1,0%
same,%Inh,CAMK1B,0%
same,%Inh,CAMK1D,0%
same,%Inh,CAMK1G,0%
same,%Inh,CAMK1,0%
same,%Inh,CAMK2A,0%
same,%Inh,CAMK2B,0%
same,%Inh,CAMK2D,3%
same,%Inh,CAMK2G,15%
same,%Inh,CAMK4,22%
same,%Inh,CAMKK1,0%
same,%Inh,CAMKK2,0%
same,%Inh,CASK,26%
same,%Inh,CDC2L1,0%
same,%Inh,CDC2L2,0%
same,%Inh,CDC2L5,27%
same,%Inh,CDK11,0%
same,%Inh,CDK2,25%
same,%Inh,CDK3,0%
same,%Inh,CDK4-cyclinD1,21%
O=C(Nc1cccc(-c2nn3ncccc3c2-c2ccnc(Nc3cccc(C(F)(F)F)c3)n2)c1)c1c(F)cccc1F [GSK299495],%Inh,BUB1,80%
same,%Inh,CAMK1B,30%
same,%Inh,CAMK1D,21%
same,%Inh,CAMK1G,9%
same,%Inh,CAMK1,32%
same,%Inh,CAMK2A,100%
same,%Inh,CAMK2B,100%
same,%Inh,CAMK2D,19%
same,%Inh,CAMK2G,11%
same,%Inh,CAMK4,0%
same,%Inh,CAMKK1,0%
same,%Inh,CAMKK2,8%
same,%Inh,CASK,13%
same,%Inh,CDC2L1,0%
same,%Inh,CDC2L2,19%
same,%Inh,CDC2L5,0%
same,%Inh,CDK11,15%
same,%Inh,CDK2,0%
same,%Inh,CDK3,3%
same,%Inh,CDK4-cyclinD1,0%
Cc1nnc(-c2ccc3ncc(-c4ccc(S(C)=O)cc4)n3c2)o1 (stereo not shown),%Inh,BUB1,16%
same,%Inh,CAMK1B,6%
same,%Inh,CAMK1D,0%
same,%Inh,CAMK1G,26%
same,%Inh,CAMK1,0%
same,%Inh,CAMK2A,0%
same,%Inh,CAMK2B,0%
same,%Inh,CAMK2D,25%
same,%Inh,CAMK2G,27%
same,%Inh,CAMK4,0%
same,%Inh,CAMKK1,24%
same,%Inh,CAMKK2,46%
same,%Inh,CASK,0%
same,%Inh,CDC2L1,0%
same,%Inh,CDC2L2,0%
same,%Inh,CDC2L5,25%
same,%Inh,CDK11,17%
same,%Inh,CDK2,0%
same,%Inh,CDK3,2%
same,%Inh,CDK4-cyclinD1,8%
CC(=O)Nc1ccc(COc2ccc(Nc3ccnc4cc(-c5ccccn5)ccc34)cc2)cc1.Cl [GW440148],%Inh,BUB1,5%
same,%Inh,CAMK1B,23%
same,%Inh,CAMK1D,10%
same,%Inh,CAMK1G,7%
same,%Inh,CAMK1,20%
same,%Inh,CAMK2A,0%
same,%Inh,CAMK2B,0%
same,%Inh,CAMK2D,18%
same,%Inh,CAMK2G,21%
same,%Inh,CAMK4,0%
same,%Inh,CAMKK1,4%
same,%Inh,CAMKK2,26%
same,%Inh,CASK,1%
same,%Inh,CDC2L1,12%
same,%Inh,CDC2L2,11%
same,%Inh,CDC2L5,0%
same,%Inh,CDK11,17%
same,%Inh,CDK2,1%
same,%Inh,CDK3,0%
same,%Inh,CDK4-cyclinD1,0%
